# Most compounds without a hit are left out; they make up all but 3% or so of the library.
# 12-LOX inh = blocks human arachidonate 12S-lipoxygenase | AID 1671190 | hit rate 1.1% among 580,000 | P18054 | Potency, µM (doses to about 108 µM), inactives show at the top dose activity change, negative = inhibition, actives largely listed as inhibitors | purified 12hLO, xylenol orange hydroperoxide absorbance; active = well fitted inhibition curve with a large enough effect; inconclusive = small, poorly fitted or top-dose-only effect, or another doubt; inactive = no such curve, though single readings can be large or run the other way; also: potency is read from the fitted curve at half-maximal effect; % is scaled to controls: 0 for no effect and ±100 for the full control effect
#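 Purified human 12hLO (150 nM final) in 25 mM Hepes, 0.01% Triton X-100, pH 7.0 was preincubated 15 min at room temperature with compound. Then 40 uM arachidonic acid was added, 30 min. Hydroperoxide was read by Fe-XO absorbance ratio 573/405 nm.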
# LDHA inh = blocks human lactate dehydrogenase A | purified LDHA, NADH/diaphorase-resazurin fluorescence; active compounds read low | hit rate 0.15% among 480,000 | P00338 | AID 1347041 | activity change, % (values are at about 110 or 230 µM); in the data active = activity change below about -30%; inconclusive = mostly about -25% to -30%;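 also: plate controls were DMSO wells for no effect and wells without enzyme for full effect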
#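 Resorufin fluorescence (ex540/em590), read at 0 and 20 min after diaphorase/resazurin addition, reports the NADH left after a 5 min room-temperature reaction of 2 nM human LDH5 with 0.06 mM NADH and 0.2 mM pyruvate.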
# KCNH2 3.1 inh = blocks the human KCNH2 3.1 channel isoform; activity change, % (tested at about 1.8 µM); hit rate 0.95% among 340,000; U2OS KCNH2 3.1, thallium flux FluxOr; active compounds read low; AID 720553;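 active = maximum activity change below -70%; inconclusive = maximum activity change from -70% to -50%; inactive = maximum activity change above -50%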;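 also: thallium influx rate constant from kinetic fluorescence after stimulation buffer; % is scaled to controls: 0 for no effect and ±100 for the full control effect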
#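 U2OS cells transduced with KCNH2 3.1 mutant virus (1.77 x 10^8 /mL, 4 h), plated overnight at 37 C, loaded 45 min with FluxOr dye plus Red40 quencher. Thallium flux rate constant from kinetic reads after stimulation buffer, normalised to controls.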
# Chronic BCR inh = chronic active BCR signaling inhibition. ABC-DLBCL IkBa-CBG/CBR reporter, luminescence ratio, 4 h. Potency, µM (titrated, usually from 46.1 µM), for inactives: at the top dose activity change, negative = inhibition, hits mostly inhibitors. hit rate 0.05% among 340,000; active = well fitted inhibition curve with a large enough effect in the signal ratio, with a control signal flat, not every such curve was filed as active; inconclusive = small, poorly fitted or top-dose-only effect, or effect the other way, or a change in a side signal; the % refers to the signal ratio;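 also: potency is read from the fitted curve at half-maximal effect; plate controls were basal doxycycline-induced cells for no effect and cells given 10 µM MG132 for full effect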
#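 Compounds up to 46 uM were incubated four hours with TMD8 cells whose green CBG68 luciferase is fused to IkappaBalpha; red CBR luminescence normalised the signal, and concentration-effect curves were fitted to fusion, red and ratio data.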
# hERG WT inh = blocks the wildtype human KCNH2 potassium channel. Q12809. U2OS, BacMam KCNH2, thallium flux FluxOr; active compounds read low. activity change, % at 1.84 µM. hit rate 0.37% among 340,000;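 active = maximum activity change below -70%; inconclusive = maximum activity change between -70% and -50%; inactive = maximum activity change above -50%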; also: % is scaled to controls: 0 for no effect and ±100 for the full control effect
# Target sequence (Q12809 whole entry, looked up): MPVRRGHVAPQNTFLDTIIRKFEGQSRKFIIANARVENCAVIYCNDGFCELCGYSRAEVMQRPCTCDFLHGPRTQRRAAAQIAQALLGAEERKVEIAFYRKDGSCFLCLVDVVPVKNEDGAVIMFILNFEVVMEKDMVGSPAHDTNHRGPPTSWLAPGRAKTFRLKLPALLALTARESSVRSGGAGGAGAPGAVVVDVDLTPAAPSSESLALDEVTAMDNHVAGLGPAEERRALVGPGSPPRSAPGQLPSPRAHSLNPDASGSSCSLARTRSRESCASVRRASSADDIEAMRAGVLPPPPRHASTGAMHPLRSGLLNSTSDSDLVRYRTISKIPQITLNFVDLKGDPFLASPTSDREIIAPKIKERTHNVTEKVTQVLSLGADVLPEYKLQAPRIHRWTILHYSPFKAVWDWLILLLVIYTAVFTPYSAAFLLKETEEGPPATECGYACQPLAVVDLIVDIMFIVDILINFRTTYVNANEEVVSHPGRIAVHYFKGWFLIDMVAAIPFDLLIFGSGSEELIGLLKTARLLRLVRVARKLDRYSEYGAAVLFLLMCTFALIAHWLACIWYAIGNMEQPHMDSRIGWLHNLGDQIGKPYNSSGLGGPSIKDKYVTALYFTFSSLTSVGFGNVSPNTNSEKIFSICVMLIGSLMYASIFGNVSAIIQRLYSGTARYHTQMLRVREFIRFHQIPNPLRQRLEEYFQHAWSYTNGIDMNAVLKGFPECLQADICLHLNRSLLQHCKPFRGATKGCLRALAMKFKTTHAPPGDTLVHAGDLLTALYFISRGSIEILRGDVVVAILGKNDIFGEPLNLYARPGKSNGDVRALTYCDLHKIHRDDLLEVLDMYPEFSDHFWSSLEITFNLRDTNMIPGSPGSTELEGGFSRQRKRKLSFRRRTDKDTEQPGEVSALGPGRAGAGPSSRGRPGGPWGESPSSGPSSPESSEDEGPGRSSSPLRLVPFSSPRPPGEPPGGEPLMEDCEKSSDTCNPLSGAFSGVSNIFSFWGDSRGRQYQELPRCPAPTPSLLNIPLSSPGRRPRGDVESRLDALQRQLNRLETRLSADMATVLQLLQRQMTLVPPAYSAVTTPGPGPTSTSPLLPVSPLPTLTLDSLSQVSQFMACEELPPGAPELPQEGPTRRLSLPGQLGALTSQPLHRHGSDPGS
#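 U2OS cells transduced with wild-type KCNH2 virus are loaded with FluxOr dye for 45 min, and thallium flux is measured in kinetic reads before and after stimulation buffer. Rate constants are normalized to DMSO controls.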
# ClpP mod = qHTS Assay for Activators of ClpP; purified B. subtilis ClpP, FRET peptide cleavage, 20 min; Potency, µM (top dose mostly 57.5 µM), inactives show at the highest dose activity change, negative = active; hit rate 1.9% among 340,000; AID 651965, 2013; active = well fitted falling curve with a large enough effect; inconclusive = small, poorly fitted or top-dose-only effect; inactive = no such curve, though single readings can be large or run the other way; also: potency is read from the fitted curve at half-maximal effect; the source files actives as falling curves though it sought activators and does not explain the sign; nearly all actives have a fitted effect of over 65% in size
#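 ClpP 10 microg/mL final, pH 8 Tris/KCl buffer with BSA, glycerol, Tween-20; compound pinned in; FRET-FV substrate; RT 20 min; Ex320/Em430; ΔFRET vs ADEP 5.8 microM, DMSO, no enzyme.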
# Numbers without * were called inactive; ? = inconclusive; . = not tested or not shown; ! = not confirmed by another sample; [ ] = dose if it differs, or a comment.
SMILES,12-LOX inh,LDHA inh,KCNH2 3.1 inh,Chronic BCR inh,hERG WT inh,ClpP mod
Clc1ccc(CNc2cnccn2)cc1,-2.5%,-3.6,-19.2,-2.5%,-1.2,.
COc1ccc(OC)c(-c2oc3ccccc3c(=O)c2O)c1,?,-4.8,0.6,-13.9%,9.0,2.2%
CCOCCCNC(=O)c1ccccc1Sc1ccccc1C#N,0.0%,5.6,.,.,.,.
O=C(c1ccc([N+](=O)[O-])cc1)N1CCN(C(=O)C2CCCCC2)CC1,109.3%,-5.8,-71.1*,4.4%,0.3,-2.1%
CCN(CC)Cc1c(O)ccc2c(=O)c(Oc3ccccc3OC)coc12,5.1%,-1.0,11.3,-1.0%,4.0,17.8µM*
CC(OC(=O)c1snc(C(=O)NC2CCCCC2)c1N)C(=O)NC(C)(C)C (stereo not given),135.6%[57.4 µM],-2.1,2.0,?,-6.3,28.2µM*
Cc1c(C(C)(C(=O)O)c2c(C)n(C)c3ccccc23)c2ccccc2n1C,86.6%,.,.,?,.,.
COc1ccc(C(=O)NC2CC2)cc1OC1CCN(C(C)CSC)CC1 (stereo not given),-5.6%,0.6,-73.6*,0.0%,-16.3,-1.3%
COCCN(CCOC)Cc1cc(=O)oc2ccccc12,17.8µM*,-8.8,.,.,.,-4.5%
C#CCOc1ccc(C2C(C#N)=C(N)Oc3cc(O)ccc32)cc1 (stereo not given),28.2µM*,6.0,1.7,?,-4.8,-25.0%
COc1ccc2[nH]c(=O)c(CN(C)C(=O)c3ccncc3)cc2c1,3.1%,10.3,4.9,-10.8%,-10.6,?
COc1ccc(-c2[nH]c(-c3ccc(Cl)cc3)nc2SCC(=O)NCC2CCCO2)cc1 (stereo not given),?,-9.3,.,.,.,25.1µM*
Cn1c(-[n+]2c(-c3ccccc3)cc(-c3ccccc3)cc2-c2ccccc2)nc2c([N+](=O)[O-])cccc21,?,-7.3,-19.0,1.4%,-6.5,-3.9%
CSc1ccccc1NC(=O)CC(C)C,-6.4%,0.7,.,.,.,.
CSC1=NC2(CC(c3ccccc3)Oc3cc(O)ccc32)CC(C)(C)N1 (stereo not given),-27.7%,4.4,-93.7*,11.8%,?,-2.4%
OC(COc1ccccc1)CN1CCN(C(c2ccccc2)c2ccccc2)CC1 (stereo not given),-30.0%,-0.8,-108.7*,1.9%,-119.8*,-0.9%
CC(C)CCC(CCNC(C)c1cccs1)C1CCOC(C)(C)C1 (stereo not given),1.78µM*,-3.0,.,.,.,.
Nc1nc(CN2CCN(Cc3ccc4c(c3)OCO4)CC2)nc(Nc2ccccc2)n1,?,-5.1,-76.4*,2.0%,-24.0,?
Cc1nnc(N/N=C/c2cccc(OCc3ccc(Cl)c(Cl)c3)c2)n1N,17.8µM*,47.7,-22.8,?,5.2,-14.5%
Cc1cc(NC(=O)CCC(=O)N(c2cccc(F)c2)C(C(=O)NC2CCCC2)c2ccc(C)o2)no1 (stereo not given),-19.4%,-8.1,-0.9,3.1%,1.4,28.2µM*
Cn1ncc(N2CCCC(CC(=O)Nc3ccccc3F)C2)cc1=O (stereo not given),5.7%,.,.,.,.,.
COc1ccc(CC(=O)N2CCC(NS(=O)(=O)c3ccc(C)cc3)CC2)cc1,?,-5.4,.,.,.,.
COc1ccccc1-c1coc2c(CN3CCN(C)CC3)c(O)ccc2c1=O,?,-6.5,0.5,-12.7%,14.1,7.94µM*
CCN(CC)c1ccc(-c2c(C#N)c(N)nc(OC)c2C#N)cc1,11.9%,-8.1,-70.3*,-0.5%,-8.8,31.6µM*
O=c1cc(CSc2nnnn2-c2ccccc2)[nH]n1-c1ccc(Cl)cc1,39.8µM*,0.3,.,.,.,.
Cc1ccc2c(c1C)NC(=O)C21N2CCCC2C(C(=O)c2ccc3ccccc3c2)C12C(=O)Nc1ccccc12 (stereo not given),-7.6%,2.6,-86.5*,3.3%,-5.0,-0.5%
CCCCCc1cc(=O)oc2c(C(CCN3CCCCC3)c3ccc(OC)cc3)c(OC)cc(OC)c12 (stereo not given),?,-11.9,?,?,?,4.2%
CC1(C(=O)Nc2ccc(F)cc2)CN(Cc2ccccc2)Cc2ccc(N3CCOCC3)nc21 (stereo not given),69.6%,.,.,.,.,.
O=C(CCCCl)NC1=NN(c2ccccc2)C(=O)C1,-7.5%,9.4,3.6,?,11.1,0.9%

# From PubChem BioAssay
